Each compound was assayed on PHKG2. Conditions: concentration: 1 μM, replicates: in singlicate; n = 1.
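Note: KINOMEscan kinase panel screen.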

Compound | %Inh [%]
N#Cc1ccc(-c2cc(-c3c[nH]nc3-c3ccccn3)ccn2)cc1 [GW693028] | 0
NS(=O)(=O)CCc1cccc(Nc2nccc(-c3c(-c4cccc(NC(=O)c5c(F)cccc5F)c4)nn4ccccc34)n2)c1 [GSK336735] | 4
Cc1ccc(C(=O)NCC(N)=O)cc1-n1c(C)cc(OCc2ccc(F)cc2F)c(Br)c1=O | 1
O=C1Cc2cc(Nc3nc(NCc4cccc(S(=O)(=O)C(F)(F)F)c4)ncc3C(F)(F)F)ccc2N1 | 0
Cl.Cl.Cl.Fc1ccc(-c2ncn(C3CCNCC3)c2-c2ccnc(Nc3ccccc3)n2)cc1 [SB-238039] | 0
O=c1cc(N2CCOCC2)nc2n(Cc3cccc4ccccc34)ccn12 [GSK2333389] | 0
Fc1ccc(-c2ncn(CCCN3CCOCC3)c2-c2cccnc2)cc1 [SB-211743] | 0
Cc1cccc(Cn2ccn3c(=O)cc(N4CCOCC4)nc23)c1 [GSK2297542] | 8
COc1ccc(Nc2nccc(N3CCC(NC(=O)Nc4cccc(C(C)=O)c4)C3)n2)cc1 (stereo not drawn) [GSK1379731] | 0
Cc1ccc(NC(=O)c2ccnc(N3CCN(C)CC3)c2)cc1-c1ccc(C(=O)NCC2CC2)cc1 [GW775604] | 0
O=C(c1ccc(-c2cc(-c3c[nH]nc3-c3ccccn3)ccn2)cc1)N1CCOCC1 [GW812171] | 0
COC(=O)Nc1nc2cc(Oc3ccc(NC(=O)Nc4cc(F)ccc4F)cc3)ccc2[nH]1.Cl [GW701424] | 0
